According to PubChem BioAssay (Tox21):
Results filed as inconclusive are left out. The source made the active and inactive calls. Calls follow the shape of the dose curve; as a rule, active = well fitted curve in the direction sought with a large enough effect in the repeat runs; inconclusive = weak or mixed curves; inactive = no such curve, though single readings can be large; an effect the other way counts as inactive or inconclusive.

Experiments:
[1] = qHTS RealTime-Glo MT Cell Viability Assay in HepG2 cells - 40 hour (AID 1224870); also: nearly all actives have a fitted effect of over 50% in size
Method in brief: (§1)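 HepG2 cells mixed with RealTime-Glo MT reagents (NanoLuc plus cell-permeant prosubstrate) were seeded at 600 cells/well, incubated 5 h at 37 C/5% CO2, then pinned with compounds in DMSO; nonlytic luminescence tracked viability during 40 h treatment.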

[2] = A CellTox Green Cytotoxicity Assay to monitor cytotoxicity in HEK293 cells - 40 hour (AID 1224871); also: nearly all actives have a fitted effect of over 45% in size
Method in brief: (§2)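 Tox21 screen in HEK293: membrane-impermeant cyanine dye fluoresces on binding dead-cell DNA; compound pinned 5 h post-seeding, plates held at 37 C, signal read repeatedly through 40 h.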

[3] = qHTS RealTime-Glo MT Cell Viability Assay in HEK293 cells - 16 hour (AID 1224872); also: top concentration of the series differs between compounds; nearly all actives have a fitted effect of over 50% in size
Method in brief: (§3)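 Viability tracked continuously by luminescence as live cells reduce a prosubstrate for NanoLuc; HEK293 cells preincubated 5 h, compound-treated at 37 C, and read at 0, 8, 16, 24, 32 and 40 h.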

[4] = qHTS RealTime-Glo MT Cell Viability Assay in HepG2 cells - 8 hour (AID 1224873); also: nearly all actives have a fitted effect of over 55% in size
Method in brief: as §1

[5] = qHTS RealTime-Glo MT Cell Viability Assay in HEK293 cells - 40 hour (AID 1224874); settings: RealTime-Glo luminescence; max response: stronger effect = lower value; also: nearly all actives have a fitted effect of over 50% in size
Method in brief: (§4)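 HEK293 + NanoLuc + prosubstrate, 600 cells/well; 5 h, 37 C/5% CO2; compound 23 nL in DMSO by pintool; 37 C; luminescence read at 0, 8, 16, 24, 32 and 40 h time points.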

[6] = A CellTox Green Cytotoxicity Assay to monitor cytotoxicity in HEK293 cells - 24 hour (AID 1224875); also: series mostly up to about 77 µM; nearly all actives have a fitted effect of over 45% in size
Method in brief: as §2

[7] = qHTS RealTime-Glo MT Cell Viability Assay in HepG2 cells - 32 hour (AID 1224877); also: nearly all actives have a fitted effect of over 55% in size
Method in brief: (§5)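 Viability was tracked continuously by NanoLuc luminescence from prosubstrate reduced by living HepG2 cells, at successive time points over 40 h of compound exposure. Cells with reagent were preincubated 5 h at 37 °C before compound addition.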

[8] = A CellTox Green Cytotoxicity Assay to monitor cytotoxicity in HepG2 cells - 24 hour (AID 1224878); also: nearly all actives have a fitted effect of over 45% in size
Method in brief: (§6)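 Measurements at 0, 8, 16, 24, 32 and 40 h of treatment captured CellTox Green fluorescence in HepG2 cells that had been co-plated with reagent and preincubated 5 h at 37 C/5% CO2.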

[9] = A CellTox Green Cytotoxicity Assay to monitor cytotoxicity in HepG2 cells - 40 hour (AID 1224879); also: nearly all actives have a fitted effect of over 40% in size
Method in brief: as §6

[10] = qHTS RealTime-Glo MT Cell Viability Assay in HEK293 cells - 0 hour (AID 1224880); also: top concentration of the series differs between compounds; nearly all actives have a fitted effect of over 45% in size
Method in brief: as §4

[11] = A CellTox Green Cytotoxicity Assay to monitor cytotoxicity in HEK293 cells - 32 hour (AID 1224881); also: nearly all actives have a fitted effect of over 40% in size
Method in brief: as §2

[12] = A CellTox Green Cytotoxicity Assay to monitor cytotoxicity in HepG2 cells - 0 hour (AID 1224882); also: nearly all actives have a fitted effect of over 35% in size
Method in brief: as §6

[13] = A CellTox Green Cytotoxicity Assay to monitor cytotoxicity in HepG2 cells - 32 hour (AID 1224883); also: nearly all actives have a fitted effect of over 50% in size
Method in brief: as §6

[14] = A CellTox Green Cytotoxicity Assay to monitor cytotoxicity in HEK293 cells - 8 hour (AID 1224884); also: nearly all actives have a fitted effect of over 35% in size
Method in brief: as §2

[15] = qHTS RealTime-Glo MT Cell Viability Assay in HepG2 cells - 16 hour (AID 1224885); also: nearly all actives have a fitted effect of over 50% in size
Method in brief: as §5

[16] = qHTS RealTime-Glo MT Cell Viability Assay in HEK293 cells - 24 hour (AID 1224886)
Method in brief: as §3

[17] = qHTS RealTime-Glo MT Cell Viability Assay in HEK293 cells - 8 hour (AID 1224887)
Method in brief: as §4

[18] = A CellTox Green Cytotoxicity Assay to monitor cytotoxicity in HEK293 cells - 16 hour (AID 1224888); also: nearly all actives have a fitted effect of over 35% in size
Method in brief: as §2

[19] = qHTS RealTime-Glo MT Cell Viability Assay in HepG2 cells - 0 hour (AID 1224889); also: nearly all actives have a fitted effect of over 50% in size
Method in brief: as §5

[20] = A CellTox Green Cytotoxicity Assay to monitor cytotoxicity in HepG2 cells - 16 hour (AID 1224876); also: nearly all actives have a fitted effect of over 45% in size
Method in brief: as §6
% is scaled to controls: 0 for no effect and ±100 for the full control effect.

CCC(CC)C(=O)O
inactive: Potency [1] | Potency [2] | Potency [3] | outcome [4] | max response [5] 15% | Potency [6] | Potency [7] | Potency [8] | Potency [9] | Potency [10] | Potency [11] | Potency [12] | Potency [13] | Potency [14] | outcome [15] | Potency [16] | Potency [17] | Potency [18] | Potency [19]

S=c1[nH][nH]c(=S)s1
inactive: Potency [1] | Potency [2] | outcome [4] | Potency [6] | Potency [20] | Potency [7] | Potency [8] | Potency [9] | Potency [10] | Potency [11] | Potency [12] | Potency [13] | Potency [14] | outcome [15] | Potency [17] | Potency [18] | Potency [19]

CC(C)CCCCCOC(=O)CS
inactive: Potency [1] | Potency [2] | Potency [3] | max response [5] 4.02% | Potency [6] | Potency [7] | Potency [8] | Potency [9] | Potency [10] | Potency [12] | Potency [13] | Potency [14] | outcome [15] | Potency [16] | Potency [17] | Potency [18] | Potency [19]

Clc1ccccc1-c1nc(-c2ccncc2)no1
inactive: Potency [1] | Potency [2] | outcome [4] | Potency [6] | Potency [20] | Potency [7] | Potency [8] | Potency [10] | Potency [11] | Potency [12] | Potency [13] | Potency [14] | outcome [15] | Potency [17] | Potency [18] | Potency [19]
